NALP1 inh – NALP1 inflammasome inhibitors in reconstituted yeast, colorimetric, S. cerevisiae, triplicate retest; S. cerevisiae NALP1/ASC/caspase-1 growth, X-gal OD620, 72 h; inhibition, % at 10 µM; hit rate 0.61% among 280,000; AID 2071, 2009; in the data active means inhibition mostly above about 24%, no sharp cut-off; inactive means mostly below about 32%
Hsp70 act – Hsp70 transcriptional activators, primary screen, cell-based, HeLa, Hsp70 promoter luciferase, luminescence, 10 µM. activation, % at 10 µM. HeLa Hsp70 promoter luciferase reporter; scaled: vehicle 0, proteasome-inhibitor control 100%. hit rate 0.04% among 200,000;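 active means activation above the mean across all tested compounds plus 3 SD, cutoff set per campaign, cut at about 5.5% in these data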;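 further: 100% = MG132 at 30 µM as the positive control and 0% = DMSO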
HSP90 inh – HSP90 inhibitors, primary screen, cell lysate, luminescence; Rabbit reticulocyte lysate, luciferase refolding luminescence, 3 h; inhibition, % at 5.6 µM; hit rate 0.91% among 290,000; AID 1789, 2009;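 active means inhibition above the screen-wide mean plus 3 SD, computed separately per campaign, cut at about 16% in these data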;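 further: 0% = DMSO wells and 100% = 60 µM geldanamycin wells; inhibitors lower the luminescence because luciferase stays unfolded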
HSF1 inhib – HSF1 inhibitors in luciferase reporter cells, primary screen, cell-based, NIH3T3, luminescence. hit rate 0.77% among 300,000. NIH3T3-HGL HSE-luciferase, MG132-induced, luminescence 8 h; stronger effect = lower value. activity change, negative = inhibition, % at 7.5 µM (by protocol);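 active means more than half of replicate wells show activity change below -50%, luminescence cut by over half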;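 further: luciferase reports HSF-1 transcriptional activity via heat shock element; 0% = median of DMSO wells and -100% = zero luminescence signal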
HSF1 activator – HSF-1 activators, primary screen, NIH3T3-HGL cells, MG132 stress, luminescence, single point; NIH3T3-HGL HSF-1 luciferase reporter, 8 h; 100% = twice DMSO control signal; activation, % at 9 µM; hit rate 1.7% among 300,000; AID 504408, 2011;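 active means mean replicate activation of at least 50% with a set share of replicates each reaching 50%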;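 further: 0% = median of the neutral control wells and 100% = twice that signal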
p-CIP stab down – p/CIP-EGFP fusion destabilizers, primary screen, fluorescence, F442A cells. hit rate 0.01% among 290,000. decrease of EGFP signal, % at 10 µM. 16 h. AID 1984, 2009;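 active means EGFP signal decrease of at least 30% at 10 µM or well 3 SD below plate mean, unless failing retest; inactive means the rest, including hits failing retest or dose response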
Target sequence (Q05BA5 1-1403): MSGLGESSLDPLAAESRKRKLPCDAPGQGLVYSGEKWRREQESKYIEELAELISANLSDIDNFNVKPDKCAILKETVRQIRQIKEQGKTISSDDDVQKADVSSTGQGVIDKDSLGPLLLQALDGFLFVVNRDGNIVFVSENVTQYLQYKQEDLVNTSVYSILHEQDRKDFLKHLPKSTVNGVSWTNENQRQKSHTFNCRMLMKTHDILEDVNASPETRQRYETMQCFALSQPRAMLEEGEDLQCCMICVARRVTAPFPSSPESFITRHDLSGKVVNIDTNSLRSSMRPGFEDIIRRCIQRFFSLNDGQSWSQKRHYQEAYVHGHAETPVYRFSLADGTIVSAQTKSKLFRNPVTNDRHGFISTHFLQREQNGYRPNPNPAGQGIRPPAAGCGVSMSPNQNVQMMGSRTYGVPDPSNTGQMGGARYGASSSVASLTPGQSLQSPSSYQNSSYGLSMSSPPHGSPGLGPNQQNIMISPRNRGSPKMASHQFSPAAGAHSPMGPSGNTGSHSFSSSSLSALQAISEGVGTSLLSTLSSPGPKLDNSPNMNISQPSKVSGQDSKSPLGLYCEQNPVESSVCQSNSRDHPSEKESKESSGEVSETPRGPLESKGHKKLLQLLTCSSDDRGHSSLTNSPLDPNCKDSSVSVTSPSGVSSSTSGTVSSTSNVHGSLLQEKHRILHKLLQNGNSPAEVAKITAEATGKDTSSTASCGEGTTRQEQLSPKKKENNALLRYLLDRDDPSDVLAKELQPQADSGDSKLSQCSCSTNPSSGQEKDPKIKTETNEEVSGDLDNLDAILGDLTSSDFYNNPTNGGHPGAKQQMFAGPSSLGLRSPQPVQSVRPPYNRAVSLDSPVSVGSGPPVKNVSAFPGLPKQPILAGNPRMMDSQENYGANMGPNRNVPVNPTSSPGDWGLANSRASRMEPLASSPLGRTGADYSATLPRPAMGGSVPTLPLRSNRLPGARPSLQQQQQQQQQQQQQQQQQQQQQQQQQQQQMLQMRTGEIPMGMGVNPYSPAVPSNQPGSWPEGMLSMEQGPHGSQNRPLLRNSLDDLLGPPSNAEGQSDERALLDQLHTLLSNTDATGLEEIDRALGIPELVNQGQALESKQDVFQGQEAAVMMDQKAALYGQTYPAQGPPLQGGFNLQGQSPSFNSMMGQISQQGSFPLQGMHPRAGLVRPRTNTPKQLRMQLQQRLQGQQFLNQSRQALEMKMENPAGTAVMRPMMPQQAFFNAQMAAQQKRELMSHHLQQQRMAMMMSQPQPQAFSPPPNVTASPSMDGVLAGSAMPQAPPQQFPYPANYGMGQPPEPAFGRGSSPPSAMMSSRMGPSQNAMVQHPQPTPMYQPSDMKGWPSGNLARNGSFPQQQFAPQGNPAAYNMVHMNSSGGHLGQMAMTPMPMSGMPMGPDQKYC
An asterisk follows results filed as active; . = not tested or not shown. Hits are enriched below; roughly 3.8% of the tested compounds scored in any of these assays.

SMILES | NALP1 inh | Hsp70 act | HSP90 inh | HSF1 inhib | HSF1 activator | p-CIP stab down
CCNc1ccccc(C(=O)/C=C/c2ccc3c(c2)OCO3)c1=O | 2 | 0 | 0 | 35 | 72* | -9
O=C(Nc1ccc2sccc2c1)c1ccc(Cl)s1 | . | 0 | -4 | 34 | 72* | -5
Cc1ccc(S(=O)(=O)N2CCN(C(=O)Cc3c(F)cccc3Cl)CC2)cc1 | . | . | . | 3 | -15 | .
CC(=O)Nc1nc2n(n1)C(c1ccccc1)C=C(c1ccccc1)N2 (stereo not drawn) | -14 | 0 | 3 | -2 | 12 | -16
Cc1ccc2c(c1)-c1nc3ccccc3cc1C2=NC1CCCCC1 | 7 | 0 | 3 | . | . | -2
Cc1ccnc(NC(=O)CCC(=O)N(CC(=O)NC(C)(C)C)c2ccc3c(c2)OCO3)c1 | 7 | . | -2 | -3 | -20 | -4
COCCNC(=O)CSc1ccccc1C(=O)NC1CCCc2ccccc21 (stereo not drawn) | 23 | . | -2 | 1 | 3 | 0
Cc1cccc(NC(=O)CCCCCN2C(=O)c3ccccc3C2=O)n1 | 19 | 0 | 2 | 5 | 1 | -19
CCC(C(=O)OC)n1cnc2scc(-c3ccc(C)c(C)c3)c2c1=O (stereo not drawn) | 100* | . | -1 | 0 | 4 | 4
CCOC(=O)c1c(C)[nH]c(C(=O)N/N=C/c2cc([N+](=O)[O-])ccc2O)c1C | 0 | . | 0 | -59* | -64 | 1
c1ccc(CSc2ncnc3c2oc2ccccc23)cc1 | . | 0 | 1 | 3 | 1 | .
CCC(=O)NC(=S)Nc1ccc(S(=O)(=O)N2CCN(C)CC2)cc1 | 16 | 0 | 0 | 25 | 79* | 4
O=C(NCc1ccc2c(c1)OCO2)c1cc(-c2ccccc2Cl)on1 | -3 | 0 | 2 | 1 | -9 | 4
O=C1c2ccccc2S(=O)(=O)c2cc(N3CCc4ccccc4C3)ccc21 | . | . | . | 12 | 14 | .
COc1cccc(NC(=O)CN(C)C(=O)c2oc3c(ccc4ccccc43)c2C)c1 | . | . | . | 11 | 9 | .
O=C(NC1CCSc2ccccc21)c1ccccc1F (stereo not drawn) | 30 | . | -4 | 8 | 22 | -3
C=CCN1CC(=O)N2C(c3ccccc3)c3[nH]c4ccccc4c3C[C@H]2C1=O (stereo partly drawn) | 30 | . | -3 | 1 | 17 | 7
Cc1ccc2nc(COc3ccc(Cl)cc3)cc(=O)n2c1 | 3 | 0 | 1 | 45 | 66* | -6
COc1ccc(NC(=O)CSc2nnc(Cn3cnc([N+](=O)[O-])n3)n2C)cc1 | 20 | 0 | -4 | 34 | 67* | 4
O=C1C(Cl)=C(N2CCN(c3ccccc3[N+](=O)[O-])CC2)C(=O)c2ccccc21 | 57 | 0 | -1 | 87 | 124* | -8
COC(=O)COc1coc(CN2CCN(c3cccc(Cl)c3)CC2)cc1=O | 9 | . | 2 | -3 | -8 | -5
N/C(Cc1ccc([N+](=O)[O-])cc1)=N\OC(=O)c1ccccc1F | -5 | 0 | 0 | 49 | 66* | 12
CCOc1cc(C(=S)N2CCOCC2)ccc1OS(=O)(=O)c1ccc(NC(C)=O)cc1 | 6 | 0 | -3 | -4 | -4 | -8
CC1CCCN(CCOCCOc2ccc(Cl)cc2Br)C1 (stereo not drawn) | 42* | 0 | 2 | 3 | 6 | 10
COc1ccccc1NC(=O)N(Cc1ccco1)Cc1cc2c(C)ccc(C)c2[nH]c1=O | 5 | -1 | 2 | 6 | 4 | -6
SMILES | NALP1 inh | Hsp70 act | HSP90 inh | HSF1 inhib | HSF1 activator | p-CIP stab down
COc1ccc(C2=CC(=O)N(Nc3ccccc3)C2=O)cc1 | -23 | 0 | 7 | 47 | 72* | -18
COc1ccc(CCNC(=O)C2(C)CCC(=O)N2Cc2ccc(C)cc2)cc1OC (stereo not drawn) | 6 | . | -7 | -2 | -2 | 4
Clc1ccccc1-c1ncc2ccccn12 | -12 | 0 | 0 | 129 | 168* | -3
CCC1=CC(c2ccccc2)n2ncnc2N1 (stereo not drawn) | . | . | . | -84* | -88 | .
Cc1ccc(-c2noc(/C=C/c3ccccc3)n2)cc1 | 4 | 0 | -2 | 35 | 69* | 0
CCC(C(=O)OCC(=O)N1C(C)CCCC1C)c1ccccc1 (stereo not drawn) | -1 | . | 0 | 2 | 16 | -4
CCCCCOCC1CC(C/C(C)=N/NC(N)=O)(C(=O)OCC)C(=O)O1 (stereo not drawn) | 8 | . | 0 | -11 | 14 | -14
O=[N+]([O-])c1ccc2nc(-c3ccccc3)n(OCc3ccc(Cl)cc3)c2c1 | 15 | 0 | -4 | 17 | 59* | -2
O=C(NCC(=O)N1CCC2(CC1)NCCc1[nH]cnc12)c1ccc2ccccc2c1 | 21 | . | 2 | -1 | -4 | -8
CC(C)CNc1nnnc2c1sc1nc(N3CCOCC3)c3c(c12)CCCC3 | 1 | . | -1 | -6 | 15 | -12
Brc1ccccc1OCCNCc1ccccc1 | 13 | 0 | -1 | 8 | 10 | -4
CC(=O)Oc1ccc(-c2csc(Nc3cccc(C)n3)n2)cc1 | -8 | . | 2 | 45 | 65* | 6
CN(C)/C=C/C(=O)c1cccc(Oc2ncccn2)c1 | 23 | 0 | -2 | 49 | 72* | -1
COCCN(Cc1nc(C2(c3ccc(C)cc3)CCCC2)no1)C(C)C | 2 | 0 | 4 | 20 | 3 | 8
CCOc1ccc2nc(SCc3ccc(OC)cc3)sc2c1 | 23 | 0 | -1 | 14 | 12 | -8
COc1cccc(N2C(=O)C(Cc3c[nH]c4ccccc34)NC2=S)c1 (stereo not drawn) | 3 | 0 | -3 | -4 | -8 | -10
COc1ccc(CN(C(=O)CCC(=O)Nc2cc(C)on2)C(C(=O)NC(C)(C)C)c2cccc(OC)c2OC)cc1 (stereo not drawn) | -9 | . | 0 | -1 | 3 | -14
COc1ccc(Cl)cc1C(=O)NCC(=O)OCc1ccccc1 | . | . | . | -52* | -65 | .
O=C(COc1ccccc1C(=O)O)Nc1ccc(SC(F)F)cc1 | 9 | 0 | 4 | -86* | -88 | -6
COC(=O)c1ccccc1SC1CC(=O)N(c2ccccc2)C1=O (stereo not drawn) | 78* | 0 | -1 | 0 | -10 | -12
COc1ccccc1-c1cc(C(F)(F)F)nc(S(C)(=O)=O)n1 | -2 | 0 | 9 | 216 | 256* | -4
CN(C)CCCN(C(=O)c1ccc2c(c1)CCCC2)c1nc2ccc(F)cc2s1 | 47* | 0 | 0 | -28 | -27 | 1
Oc1ccc(/C=N/Nc2ncc(Br)cn2)c(O)c1 | 21 | 0 | 4 | 51 | 79* | -5
CCOc1ccc(N(CC(=O)NCC2CCCO2)S(=O)(=O)c2ccc(SC)cc2)cc1 (stereo not drawn) | 34* | 0 | 7 | -10 | -7 | 2
Cn1[nH]c(C(F)(F)F)cc1=O | -22 | 0 | 3 | -1 | -2 | 8

Screening results deposited in PubChem BioAssay by several laboratories.
